Screening data (PubChem BioAssay)
A selection: hits, their analogues and other compounds. The true share with any hit is near 2.2%.
LGR2 inh: blocks bursicon-induced cAMP signaling via Drosophila LGR2; HEK293 LGR2, CRE-luciferase, bursicon-stimulated, 4 h; inhibition, % at 9.99 µM; 380,000 compounds, 0.35% hits; AID 720647;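 active = drop in luminescence signal, shown as inhibition above about 50% in the replicate tests, limit read from the data, passing the limit was not always enough; inconclusive = probably only some replicates passing the limit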;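 note: agonist challenge used bursicon conditioned medium at about half maximal strength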
HSP90 refold inh: HSP90 refolding inhibition in rabbit reticulocyte lysate; luciferase refolding luminescence, 3 h; inhibition, % at 5.6 µM; 290,000 compounds, 0.91% hits; AID 1789;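 active = inhibition above the screen-wide mean plus 3 SD, computed separately per campaign, cut at about 16% in these data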;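 note: inhibitors lower the luminescence because luciferase stays unfolded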
TWEAK-Fn14 inh: inhibitors of TWEAK-Fn14 interaction signaling | TWEAK-stimulated Fn14 reporter cells, luciferase luminescence, 8 h | inhibition, % at 10 µM | 360,000 compounds, 2% hits | AID 1159606; in the data active = inhibition above about 50%
TROY NFkB inh: blocks TROY-dependent signaling in reporter cells; inhibition, % at 10 µM; Q293 LMP1-TROYcd NF-kB luciferase reporter, 4 h; 360,000 compounds, 0.98% hits;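 active = compounds whose plate-normalised and pattern-corrected inhibition of the luciferase reporter signal at the single screening dose is 50% or more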
A number is an active result; - = inactive; ? = inconclusive; . = not tested or not shown.

SMILES	LGR2 inh	HSP90 refold inh	TWEAK-Fn14 inh	TROY NFkB inh
COc1ccccc1C=Cc1ccnc2ccccc12	-	.	-	-
C[C@@H]1CN([C@@H](C)CO)S(=O)(=O)c2ccc(C3=CCCC3)cc2O[C@@H]1CN(C)Cc1ccccc1	-	.	.	.
CC(=O)N1CCCCN2[C@H](CO)[C@H](c3ccc(-c4cccc(C)c4)cc3)[C@H]2C1	-	.	.	.
O=C(Nc1ccn(Cc2ccccc2F)n1)c1ccc(COc2ccc(Br)cc2)cc1	-	-	51.4	-
O=C(CCNS(=O)(=O)c1ccccc1)OCc1nnc(-c2ccccc2)o1	-	.	-	61
Cc1nc2ccc(F)cc2cc1C(=O)Nc1ccc(Cl)c(Cl)c1	-	-	50.6	-
C[C@H](CO)N1C[C@H](C)[C@H](CN(C)C)Oc2cc(-c3cccnc3)ccc2S1(=O)=O	-	.	.	.
Cc1noc(C)c1S(=O)(=O)Nc1ccc2c(c1)C(=O)N([C@@H](C)CO)C[C@H](C)[C@H](CN(C)S(=O)(=O)c1ccccc1)OCCCC[C@H](C)O2	-	.	.	.
CCC1(C)Cc2ccccc2-c2nc(NCCO)n(-c3ccc(C)cc3)c(=O)c21 (stereo not given)	.	-	-	54.2
CN(C)S(=O)(=O)N1CCC(Oc2ccc(C(=O)NC3Cc4ccccc4C3)cc2)CC1	-	-	52	-
O=C(Nc1ccc2c(c1)OCCO2)c1cc(F)c(F)cc1Cl	-	-	-	-
CCn1c(=NC(=O)CCS(=O)(=O)c2ccccc2)sc2cccc(OC)c21	-	-	58	-
CC(C)(C)OC(=O)NCCCCCNC(=O)c1nc[nH]c1C(=O)NCC(=O)OCc1ccccc1	85	.	-	-
CCNC(=O)C[C@H]1CC[C@H]2[C@@H](COc3ccc(NC(=O)Nc4c(C)noc4C)cc3C(=O)N2C)O1	-	.	.	.
Cc1ccc(/C=C(\C#N)C(=O)NCC2CCCO2)o1 (stereo not given)	-	-	-	-
Cc1ccc(S(=O)(=O)N[C@H]2CC[C@@H](CC(=O)N3CCN(c4ccccc4)CC3)O[C@H]2CO)cc1	-	.	.	.
O=C(O)c1ccc(CSc2nc3ccccc3[nH]2)cc1	-	-	-	-
CC(C)(C)c1ccc(Cn2c(=N)n(CC(O)c3ccco3)c3ccccc32)cc1 (stereo not given)	.	-	69.5	53.9
CC(C)C#Cc1cnc2c(c1)C(=O)N([C@H](C)CO)C[C@@H](C)[C@H](CN(C)C(=O)Nc1cc(F)ccc1F)O2	-	.	.	.
O=C1/C(=C\c2ccccc2)CCC/C1=C/c1ccccc1	-	.	-	-
COc1ccc(-c2c(C)nc3c(-c4ccsc4)cnn3c2N)cc1	-	-	-	56.7
N#Cc1cc(-c2ccccc2)nc(NN)n1	.	-	-	-
CC=Cc1ccc2n(c1=O)C[C@@H]1[C@@H](CO)[C@H](C(=O)N3CCN(C)CC3)N(Cc3ccccc3OC)[C@H]21 (mixture of isomers)	-	.	.	.
Cc1ccc(S(=O)(=O)N(C)C[C@@H]2Oc3ccc(N(C)C)cc3CC(=O)N([C@H](C)CO)C[C@@H]2C)cc1	-	.	.	.
CNC[C@@H]1Oc2ncc(C#CC3CCCCC3)cc2C(=O)N([C@@H](C)CO)C[C@@H]1C	-	.	.	.
SMILES	LGR2 inh	HSP90 refold inh	TWEAK-Fn14 inh	TROY NFkB inh
COc1ccc(C(=O)Nc2ccc3c(c2)C(=O)c2ccccc2C3=O)cc1OC	-	-	-	-
Cn1c(-c2ccccc2F)cc2onc(-c3ccccc3)c2c1=O	-	.	72.6	66.4
CCCC(=O)Nc1ccc2c(c1)OC[C@@H](C)N(Cc1ccc(F)cc1)C[C@@H](C)[C@H](OC)CN(C)C2=O	-	.	.	.
COC(=O)C1=C(C)N(c2cc(C)cc(C)c2)/C(=C/c2ccc(O)cc2)C1=O	-	-	58	-
CC(C)(C)NC(=O)c1cccc(NC(=O)c2ccc3c(c2)C(=O)N(C(C)(C)C)C3=O)c1	83	-	-	57
C[C@@H]1CN([C@H](C)CO)C(=O)c2cc(C#C[C@@H](C)O)cnc2O[C@H]1CN(C)C(=O)c1ccccc1F	-	.	.	.
CCOc1ccccc1-n1nnnc1SCC(=O)NC(=O)Nc1ccc2c(c1)OCCO2	.	-	70	-
O=C(CCCOc1ccccc1)N1CCN(c2ccccn2)CC1	.	-	70	-
COCCCn1c(-c2ccc(S(=O)(=O)N3CCOCC3)cc2)csc1=Nc1ccccc1	-	-	71	-
O=C(CSc1nnc(-c2ccccc2)o1)Nc1ccccc1F	-	-	57.0	-
CN(C)c1ccc(C2NC(=O)c3ccccc3N2)cc1 (stereo not given)	53.6	-	62.0	-
COCC(=O)N1[C@H](CO)[C@@H]2c3ccccc3N(C(=O)NC(C)C)C[C@@H]21	-	.	.	.
O=C(CSc1nnc2nnc3ccccc3n12)N1CCOCC1	-	-	63.7	67.9
C/C(=N\Nc1ccc(C(=O)c2c(C)cc3ccccn23)cc1[N+](=O)[O-])c1ccc(O)cc1	-	-	62	-
CN(C)C(CNC(=O)CSc1nnc(-c2ccco2)o1)c1ccccc1 (stereo not given)	.	-	98.2	-
CCN(CC)c1ccc(NC2=C(Cl)C(=O)c3ccccc3C2=O)cc1	.	-	57.5	-
C=CC[C@@H](CC(=O)N(CCO)Cc1ccccc1)C(=O)N[C@H](COC(=O)[C@@H](CC=C)Cc1ccc(F)cc1)c1ccccc1	-	.	-	-
O=C(N=Nc1c(O)[nH]c2ccccc12)c1cccc(S(=O)(=O)N2CCCCC2)c1	-	-	-	-
CCOC(=O)C(CCCOc1ccccc1)C(=O)OCC	.	-	63	.
CC(=O)Oc1ccccc1C(=O)C=Cc1cccc([N+](=O)[O-])c1	101	.	83	-
CC1CCCC(NC(=O)COC(=O)c2c[nH]c(=O)[nH]c2=O)C1C (stereo not given)	.	-	55	.
O=C(Cc1ccccc1)NC(Nc1cccc2ccccc12)C(Cl)(Cl)Cl (stereo not given)	.	-	-	56.4
O=c1cc(C(F)(F)F)nc(SCc2cccc3ccccc23)[nH]1	-	-	-	62
O=C1c2cccc3c([N+](=O)[O-])ccc(c23)C(=O)N1Cc1cccnc1	103	-	-	64
Cc1ccc2oc(=O)c(/C=C(\O)c3ccccc3)nc2c1	-	-	-	-
SMILES	LGR2 inh	HSP90 refold inh	TWEAK-Fn14 inh	TROY NFkB inh
Cc1cc(N2CCN(C)CC2)nc2ccc(NC(=S)N3CCCCC3)cc12	-	-	-	54.0
Cc1noc(C)c1NC(=O)N(C)C[C@@H]1Oc2ccc(NS(=O)(=O)c3ccccc3)cc2C(=O)N([C@@H](C)CO)C[C@H]1C	-	.	.	.
Cc1cc(-c2nnc(SCC(=O)Nc3ccccc3C(F)(F)F)o2)c(C)n1-c1ccccc1	.	-	91.6	69.7
O=C(O)CCc1c(C(=O)O)[nH]c2ccccc12	-	-	68.9	.
Cc1ccc(-c2cc(=O)c3cc(F)ccc3[nH]2)cc1	-	-	-	-
CO[C@H]1CN(C)C(=O)c2ccc(NC(C)=O)cc2OC[C@@H](C)N(C(=O)C2CC2)C[C@@H]1C	-	.	.	.
COc1ccccc1NC(=O)N[C@H]1CC[C@@H](CCn2cc(-c3cccnc3)nn2)O[C@@H]1CO	-	.	.	.
O=C(/C=C/c1ccccc1)NC(NC(=S)Nc1cccc(Cl)c1)C(Cl)(Cl)Cl (stereo not given)	.	-	63	-
O=C(Nc1ccc2ccccc2c1)c1onc2c1CCCC2	-	-	57	-
COCC(=O)N1CC2(C1)[C@@H](c1ccc(-c3ccc(F)cc3)cc1)[C@@H](CO)N2C(=O)C1CC1	-	.	.	.
O=C(Nc1cccc(C(=O)NC2CC2)c1)c1ccc(Cl)c(S(=O)(=O)N2CCOCC2)c1	-	.	-	-
C[C@@H]1CN([C@H](C)CO)C(=O)c2cc(C3=CCCCC3)cnc2O[C@@H]1CN(C)C(=O)c1cccnc1	-	.	.	.
